# About 31,000 (8.9%) of roughly 350,000 compounds were called active. A call without a number means that no potency is given here. Not shown: some 15% with an inconclusive outcome. The sample holds actives, similar compounds and a random draw of the others, so the mix is not that of the screen. The call rests on the fitted dose curve; in most records, active means well fitted inhibition curve with a large enough effect; inconclusive means small, poorly fitted or top-dose-only effect; inactive means no such curve, though single readings can be large or run the other way. Some compounds were tested as several samples or in several runs, with calls that do not always agree.
# Biological target: Histone-lysine N-methyltransferase EHMT2 (Homo sapiens) (UniProt Q96KQ7)
# Sequence (Q96KQ7 913-1193 limits assumed): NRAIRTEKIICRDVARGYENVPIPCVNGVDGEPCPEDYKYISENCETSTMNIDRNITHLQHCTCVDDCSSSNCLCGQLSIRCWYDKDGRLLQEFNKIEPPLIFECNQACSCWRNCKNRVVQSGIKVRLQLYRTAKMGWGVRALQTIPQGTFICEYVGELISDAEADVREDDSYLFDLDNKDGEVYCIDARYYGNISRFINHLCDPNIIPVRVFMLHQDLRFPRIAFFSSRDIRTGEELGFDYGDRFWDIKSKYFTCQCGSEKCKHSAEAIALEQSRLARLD
# Test: qHTS Assay for Inhibitors of Histone Lysine Methyltransferase G9a; further: nearly all actives have a fitted effect of over 75% in size
# Settings: G9a H3K9 monomethylation, AlphaScreen, 2 h; series mostly up to 59 µM
# Procedure, shortened: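 AlphaScreen detection with an anti-monomethyl H3K9 antibody quantified product after a 2 h room-temperature reaction containing 500 nM biotinylated H3K9 peptide, 20 µM SAM and 20 nM enzyme, which had been preincubated 15 min with compound.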
# Potency means the concentration at half of the fitted maximal effect.
Structure (SMILES),Potency,"activity, negative = inhibition"
COc1cc(C2c3c(oc4ccccc4c3=O)C(=O)N2c2nc(C)c(C)s2)ccc1O (centres undefined),inactive,–
C/C=C(/C)C(=O)OC1Cc2c(ccc3ccc(=O)oc23)OC1(C)C (centres undefined),–,25.6% [at 12.7 µM] (inactive)
FC(F)(F)c1cc(-c2ccco2)nc(N2CCOCC2)n1,inactive,–
O=C(NN=C1CCC(=NNC(=O)c2cccnc2)CC1)c1cccnc1,17.8 µM (active),–
COc1cc2c(cc1OC)[C@@H](Cc1cc(OC)c(OC)c(OC)c1)[N+](C)(CCCOC(=O)CC/C=C/CCC(=O)OCCC[N+]1(C)CCc3cc(OC)c(OC)cc3[C@H]1Cc1cc(OC)c(OC)c(OC)c1)CC2 (some centres undefined),–,6.96% [at 12.7 µM] (inactive)
COc1ccc(S(=O)(=O)/N=C2\C=C(NS(=O)(=O)c3ccccc3)C(=O)c3ccccc32)cc1,8.91 µM (active),–
O=C1CCCC2=C1C(c1ccccc1)n1c(s/c(=C/c3cccc(F)c3)c1=O)=N2 (centres undefined),10 µM (active),–
CNc1ccc([N+](=O)[O-])cc1C(=O)O,inactive,–
Cc1ccc2c(c1)C1CN(C)CCC1N2S(=O)(=O)c1ccc(Oc2ccc([N+](=O)[O-])cc2)cc1 (centres undefined),35.5 µM (active),–
Cc1cccc(Nc2nc(C)nc(N)c2S(=O)(=O)c2ccccc2)c1,inactive,–
CCOC(=O)C1CCN(c2csc3ccc(C)cc3c2=O)CC1,inactive,–
COc1ccc(-n2nc(C(=O)NCC(=O)N3CCN(c4ccccc4OC)CC3)c3ccccc3c2=O)c(OC)c1,inactive,–
O=C(Nc1cccc(Cl)c1N1CCOCC1)c1ccc2c(c1)OCCO2,inactive,–
COc1ccc(/C(O)=C2/C(=O)C(=O)N(CCCN(C)C)C2c2ccccc2)cc1OC (centres undefined),inactive,–
O=C(NCc1cn2ccsc2n1)Nc1ccc(Cl)cc1,inactive,–
CCCc1nn2c(=O)cc(COC(=O)c3ccc(NC(=O)COc4ccc(F)cc4)cc3)nc2s1,inactive,–
O=C(NC1CCCCCC1)c1cccnc1Sc1ccc(Cl)cc1,inactive,–
CC(Nc1nc(C(F)(F)F)nc2ccccc12)c1cccs1 (centres undefined),inactive,–
COc1ccc(S(=O)(=O)NCCCCOc2ccc(Cl)cc2)cc1,–,21.3% [at 2.33 µM] (inactive)
CCCC(=O)Nc1cc2nn(-c3ccccc3)nc2cc1C,inactive,–
Cc1ccccc1OCCSc1nc2ccc(NC(=O)c3ccco3)cc2s1,inactive,–
O=C(Nc1ccc(F)cc1)N1CCN(c2ccc(F)cc2)CC1,–,1.61% [at 102 µM] (inactive)
CCN(CC(=O)Nc1ccccc1OC)C(=O)CC1CC2CCC1C2 (centres undefined),inactive,–
COc1ccc(C(C)NC(=O)C23CC4CC(CC(C4)C2)C3)cc1 (centres undefined),inactive,–

Structure (SMILES),Potency,"activity, negative = inhibition"
O=C(COc1cccc2ccccc12)Nc1cc(S(=O)(=O)N2CCOCC2)ccc1N1CCOCC1,inactive,–
COc1ccc(OC)c(C(c2nnnn2C(C)(C)C)N2CCc3ccccc3C2)c1 (centres undefined),50.1 µM (active),–
CCOc1ccc(Nc2oc(/C=C/c3ccc(F)cc3)nc2C#N)cc1,inactive,–
Cc1ccc(OCCCC(=O)Nc2ccc3c(c2)OCCO3)cc1,inactive,–
CCC1C(=O)NCCN1C(=O)c1ccc2nc(Cc3ccc(OC)cc3)oc2c1 (centres undefined),inactive,–
O=C(Nc1ccc2nc(SCC(=O)N3CCc4ccccc43)sc2c1)c1ccccc1F,inactive,–
O=C(CN(C(=O)CNC(=O)c1cccs1)c1cccc(F)c1)NC1CCCCC1,inactive,–
CCCCOC(=O)/C(C#N)=C/c1ccc(-c2cccc(C(F)(F)F)c2)o1,inactive,–
Cc1c(O)c(C)c2c(c1O)C(=O)C[C@@H](c1ccccc1)O2,–,17.8% [at 2.33 µM] (inactive)
Cc1cc(NC(=O)COC(=O)COc2ccc(Cl)cc2C)c([N+](=O)[O-])cc1C,8.91 µM (active),–
Cc1ccc(N2C(=O)CC(NCc3ccc4c(c3)OCO4)C2=O)cc1Cl (centres undefined),39.8 µM (active),–
Cc1ccc(CN2CCN(Cc3ccccc3-c3ccco3)CC2CCO)o1 (centres undefined),inactive,–
Oc1c(C(c2ccccc2Cl)N2CCOCC2)sc2nc(-c3ccco3)nn12 (centres undefined),inactive,–
Clc1ccc(C[n+]2cc(-c3ccccc3)n3c2CCC3)cc1,inactive,–
Cc1cc(=O)[nH]c(SCC(N)=O)c1C#N,–,9.52% [at 2.33 µM] (inactive)
O=C(C1CCCN(S(=O)(=O)c2ccc([N+](=O)[O-])cc2)C1)N1CCCCC1 (centres undefined),inactive,–
COc1cc(C(=O)Nc2oc(-c3ccccc3)c(-c3ccccc3)c2C#N)cc(OC)c1OC,inactive,–
COc1ccc(Cc2nnc(SCC(=O)N(c3ccccc3)C(C)C)n(N)c2=O)cc1,inactive,–
CCOC(=O)c1sc(NC(=O)CSc2n[nH]c(CC)n2)nc1C,–,3.78% [at 102 µM] (inactive)
CC1CCCCC1NC(=O)CSc1nnc(N)s1 (centres undefined),inactive,–
O=C(Nc1ccccc1N1CCN(C(=O)c2ccccc2)CC1)c1ccco1,inactive,–
COc1cc(OC)cc(-c2c(-c3cccs3)c3cc(-c4ccc(OC)cc4F)ccc3n2C)c1,–,2.09% [at 0.501 µM] (inactive)
Cc1ccc(C)c(N2CCN(C(=O)C3CCC(CNS(=O)(=O)c4cccs4)CC3)CC2)c1 (centres undefined),inactive,–
CCc1nc2cccnc2n1-c1ccc(CC(=O)Nc2c(C)cccc2C)cc1,inactive,–

Structure (SMILES),Potency,"activity, negative = inhibition"
CCc1n[nH]c(=S)n1/N=C/c1c[nH]c2ccc(Br)cc12,8.91 µM (active),–
O=C(COC(=O)c1cc([N+](=O)[O-])ccc1NCc1ccccc1)NC1CCCCC1,inactive,–
Cc1cc(C)cc(OCC(=O)NC(C)c2ccccc2)c1 (centres undefined),79.4 µM (active),–
CN(CC(=O)NCc1ccc2c(c1)OCO2)CC(=O)Nc1ccc(F)c(F)c1F,–,2.14% [at 12.7 µM] (inactive)
Cc1ccc(Cl)cc1NC(=O)C(C)n1nnc2sc(-c3ccccc3)cc2c1=O (centres undefined),1.12 µM (active),–
C/C(CCC(=O)OC[C@H]1O[C@H](C#Cc2ccccc2)C=C[C@@H]1Oc1ccc(C)cc1)=N\OC[C@@H](O)[C@H]1O[C@@H]2OC(C)(C)O[C@@H]2[C@H]1O,50.1 µM (active),–
COc1ccc(/C=C/c2noc(-c3ccccc3OC(C)=O)n2)cc1,–,19.6% [at 102 µM] (inactive)
Cc1nc(N)sc1N=Nc1c(C)n(C)n(-c2ccccc2)c1=O,–,-3.39% [at 12.7 µM] (inactive)
CCN(C(=O)c1sc2cc(OC)ccc2c1Cl)c1ccccc1,inactive,–
COc1ccc(-c2ccc(=O)n(CC(=O)Nc3ccc(Br)cc3F)n2)cc1,inactive,–
COCC(C)N=CC1=C(O)CC(C)(C)CC1=O (centres undefined),inactive,–
CCOc1cc(N2CCOCC2)c(OCC)cc1NC(=O)COC(=O)[C@H](Cc1c[nH]c2ccccc12)NC(C)=O,inactive,–
CCCC(=O)Nc1ccc(C(=O)NCCCn2ccnc2)cc1,inactive,–
C=CCOc1ccc(/C=C2/C(=O)ON=C2C)cc1OCC,44.7 µM (active),–
CCc1cccc(NC(=O)c2cnc(N3CCOCC3)c3ccccc23)c1,inactive,–
COc1ccc(-c2ccc(CNCCCN3CCOCC3)o2)cc1Cl,50.1 µM (active),–
Cc1cc(C)cc(NC(=O)CSc2nc(=O)n(CCN3CCOCC3)c3c2CCC3)c1,inactive,–
O=C(c1cccc([N+](=O)[O-])c1)N1CCN(C(=O)c2ccco2)CC1,inactive,–
OCCN(Cc1ccccc1)Cc1ccc(Cl)cc1,22.4 µM (active),–
COc1cc2c(cc1OC)C(/C=C/c1ccco1)=NCC2,50.1 µM (active),–
O=C(c1ccc(C(F)(F)F)cc1)N1CCC(c2nc(-c3ccc(S(=O)(=O)N4CCCC4)cc3)no2)CC1,inactive,–
CCOC(=O)N1CCN(CCC(=O)Nc2cc(OC)ccc2OC)CC1,inactive,–
CCOc1ccccc1N1CCN(C(=S)Nc2ccc(S(N)(=O)=O)cc2)CC1,inactive,–
CCCCOC(=O)Cn1c(=O)n(CC(=O)OCCCC)c2cc(C)ccc21,inactive,–

Structure (SMILES),Potency,"activity, negative = inhibition"
O=C(Nc1cc(C(F)(F)F)ccc1Cl)c1nc2ccccc2nc1N1CCCCC1,inactive,–
CCOC(=O)N1CCN(C(=O)c2ccc3c(=O)n(CCc4ccc(OC)c(OC)c4)c(=O)[nH]c3c2)CC1,–,-5.11% [at 102 µM] (inactive)
CC(C)(C)NCC(O)COc1cccc2[nH]c(=O)[nH]c12 (centres undefined),1.12 µM (active),21.7% [at 12.7 µM] (inactive)
CCOc1ccccc1C(=O)Nc1ccc2c(c1)N(C)C(=O)c1ccccc1S2,inactive,–
Cc1ccccc1-n1nc(C)c2c1N=C1C(Cl)=CC(Cl)=CN1C2c1ccc(C(=O)O)cc1 (centres undefined),25.1 µM (active),–
CCN(CC)CCN(C(=O)c1ccc(N2C(=O)CCC2=O)cc1)c1nc2cc3c(cc2s1)OCO3,35.5 µM (active),–
COc1ccc(CNC(=O)C(c2ccc(O)cc2)N(Cc2ccco2)C(=O)c2snc(C(N)=O)c2N)cc1 (centres undefined),inactive,–
Cc1cccc(C(=O)Nc2ccc(-c3nc4ncccc4o3)cc2C)c1,inactive,–
CC(=O)Nc1ccc(OCC(=O)NCc2ccc(C)cc2)cc1,inactive,–
COc1ccc(CC(=O)NCCc2sc3nc(-c4ccc(OC)cc4)nn3c2C)cc1,inactive,–
Cc1ccc(-c2cn3c(n2)sc2cc(C(=O)NCCCc4ccccc4)ccc23)cc1,inactive,–
COC(=O)N/N=C/c1cn(CCCOc2ccc(C)cc2)c2ccccc12,inactive,–
COc1cc(OC)c(OC)cc1/C=C/c1nc2cc3ccccc3cc2c(=O)n1-c1ccc(F)c(Cl)c1,inactive,–
S=c1[nH]nc(-c2ccccc2)n1/N=C/c1c[nH]c2ccccc12,1.58 µM (active),–
COc1ccccc1C(=O)Nc1ccc(C)c(S(=O)(=O)N2CCCCC2)c1,inactive,–
COc1ccc(NC(=O)C2CCCN(S(=O)(=O)c3cccc4nonc34)C2)cc1Cl (centres undefined),inactive,–
COc1ccc(C2NC(=O)c3ccccc3N2)cc1 (centres undefined),–,2.64% [at 102 µM] (inactive)
CCOc1ccc(N(CC)C(=O)C2CCN(S(=O)(=O)c3cccc4nonc34)CC2)cc1,inactive,–
COc1ccc(CCNC(=O)c2cn(C)c3ccc(S(=O)(=O)N(C)C4CCCCC4)cc3c2=O)cc1OC,inactive,–
COc1cc2nc(SCc3ccc(F)cc3)n3nc(CCn4c(C)nc5ccccc54)nc3c2cc1OC,inactive,–
O=C(Nc1ccccc1)N1CCN(C2c3ccccc3-c3ccccc32)CC1,–,9.14% [at 102 µM] (inactive)
